# Screening data from PubChem.
# HepG2 tox – qHTS for Inhibitors of TGF-b: Cytotox Counterscreen | Potency, µM (titrated, usually from 46.1 µM), for the others: at the highest dose activity change, negative = cytotoxicity, most hits filed as cytotoxic | HepG2 CAGA-GFP viability, ATP luminescence, 18 h | AID 588856, 2011 | 410,000 tested, 0.76% active
#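 CellTiter-Glo luminescence gave cytotoxicity after 18 hours at 37 degrees C. The cells were HepG2 CAGA-GFP in 1% FBS DMEM, stimulated with 500 pg/mL TGF-beta after compound addition. %Activity was normalised to no-cell wells (complete cell-killing) and DMSO (no toxicity), and curves were fitted and classified.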
# TGFb inhibitor – qHTS for Inhibitors of TGF-b; HepG2 CAGA-GFP TGF-b/SMAD3 reporter, GFP fluorescence, 18 h; TGF-beta stimulated, 500 pg/mL final; Potency, µM (highest dose often 46.1 µM), without a hit: top-dose activity, negative = inhibition, most hits filed as inhibitors; 410,000 tested, 1.2% active; AID 588855, 2011; note: % is set by controls: 0 for no effect and ±100 for the full control effect; nearly all actives have a fitted effect of over 65% in size
#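 TGF-beta reporter screen: HEPG2 CAGA-GFP, 1% FBS, 500 pg/mL TGF-beta final, 18 h; per-cell GFP summed per well; curves fitted and categorized by class.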
# ATXN2 expr inh – Primary qHTS for Inhibitors of ATXN expression | HEK-293 ATXN2-luciferase reporter, luminescence, 24 h | AID 1745845, 2022 | 360,000 tested, 0.72% active | Potency, µM (titrated, usually from 57 µM), for the others: at the highest dose activity change, negative = inhibition, actives largely listed as inhibitors; note: % is set by controls: 0 for no effect and ±100 for the full control effect; nearly all actives have a fitted effect of over 55% in size
#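 ATXN2-luciferase reporter cells (luciferase flanked by upstream and downstream ATXN2 gene portions) were treated 24 h at 37 °C with compounds at up to 57 uM. SteadyGlo luminescence gave expression; GF-AFC fluorescence gave viability.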
# ATXN viability – Viability Counterscreen for Primary qHTS for Inhibitors of ATXN expression | 400,000 tested, 0.49% active | S2 cells (HEK-293 line with an ATXN2-luciferase reporter) viability, CellTiter-Fluor protease fluorescence, 24 h | Potency, µM (highest dose often 56.7 µM), usual class: cytotoxic; note: nearly all actives have a fitted effect of over 40% in size
# ALOX12 inh – Primary qHTS assay for inhibitors of human arachidonate 12S-lipoxygenase (ALOX12): Round 2. purified 12hLO, xylenol orange hydroperoxide absorbance. Polyunsaturated fatty acid lipoxygenase ALOX12 (Homo sapiens), P18054. 580,000 tested, 1.1% active. Potency, µM (top dose mostly 108 µM), inactives show at the top dose activity change, negative = inhibition, hits mostly inhibitors; note: % is set by controls: 0 for no effect and ±100 for the full control effect
# Target sequence (P18054 whole entry, looked up): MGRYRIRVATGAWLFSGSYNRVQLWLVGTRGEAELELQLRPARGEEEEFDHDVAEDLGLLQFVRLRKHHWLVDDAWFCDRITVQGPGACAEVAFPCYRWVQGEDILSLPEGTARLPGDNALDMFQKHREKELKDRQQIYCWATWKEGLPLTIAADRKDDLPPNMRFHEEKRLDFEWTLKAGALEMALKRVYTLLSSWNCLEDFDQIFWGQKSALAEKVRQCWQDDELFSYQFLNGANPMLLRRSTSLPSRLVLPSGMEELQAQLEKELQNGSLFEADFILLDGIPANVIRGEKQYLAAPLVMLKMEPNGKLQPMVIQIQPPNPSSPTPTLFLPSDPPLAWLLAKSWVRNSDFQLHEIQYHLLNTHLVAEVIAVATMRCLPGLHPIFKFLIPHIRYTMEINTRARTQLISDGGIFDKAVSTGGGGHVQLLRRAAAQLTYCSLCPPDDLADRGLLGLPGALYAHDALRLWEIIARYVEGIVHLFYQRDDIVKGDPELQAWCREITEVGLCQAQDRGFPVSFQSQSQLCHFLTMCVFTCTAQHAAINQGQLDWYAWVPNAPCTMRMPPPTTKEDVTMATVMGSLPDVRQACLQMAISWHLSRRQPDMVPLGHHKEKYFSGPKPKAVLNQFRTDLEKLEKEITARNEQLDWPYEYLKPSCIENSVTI
#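 Purified human 12hLO (150 nM final) in 25 mM Hepes, 0.01% Triton X-100, pH 7.0 was preincubated 15 min at room temperature with compound. Then 40 uM arachidonic acid was added, 30 min. Hydroperoxide was read by Fe-XO absorbance ratio 573/405 nm.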
# An asterisk follows results filed as active; i = inactive; ? = inconclusive; / = no result shown; [ ] = dose if it differs, or a comment. This is a sample that favours compounds with a hit; in the whole collection about 2.7% have one here. Calls come from the whole dose curve; as a rule, active = well fitted curve in the direction sought with a large enough effect; inconclusive = small, poorly fitted or top-dose-only effect, or another doubt; inactive = no such curve, though single readings can be large; an effect the other way counts as inactive or inconclusive. Potency is the fitted concentration of half-maximal effect.
SMILES,HepG2 tox,TGFb inhibitor,ATXN2 expr inh,ATXN viability,ALOX12 inh
CCc1ccc2nc(N3CCN(C(=O)C4CC4)CC3)sc2c1,-28.4%,-5.4%,/,/,-4.4%
CCOCCCN1C(=O)c2[nH]nc(-c3ccccc3O)c2C1c1ccc(CC)cc1 (configuration not stated),17.8µM*,?,0.0%,?,?
Cc1nn(CCc2n[nH]c(=S)n2C2CCCCC2)c(C)c1Br,6.6%,-23.9%,0.9%,i,22.4µM*
CCc1ccccc1NC(=O)CCS(=O)(=O)c1ccc2c(c1)CCN2C(=O)C1CC1,/,/,/,/,-20.7%
CN(Cc1ccccc1)C(=O)c1ccc(Nc2nc(C(N)Cc3ccc(C(F)(F)F)cc3)cs2)nc1 (configuration not stated),10µM*,?,?,31.6µM*,?
O=C(CN1CCN(c2ncccc2C(F)(F)F)CC1)NC1CC1,/,/,/,/,6.3%
O=C1NC[C@@H](CCCCN2C[C@H](Cc3ccccc3)N(Cc3ccccc3)C(=O)C2=O)N(CC2CCCCC2)C1=O,/,/,8.1%,i,?
CCN1CCN(c2cc(C(=O)O)c3cc(NC(=O)C(C)C)ccc3n2)CC1,/,/,/,/,15.8µM*
CN(c1ccc(F)cc1)S(=O)(=O)N1CCCC(C(=O)NCc2cccc(Br)c2)C1 (configuration not stated),-54.2%,8.91µM*,/,/,-8.1%
CCOC(=O)N1CCC(N2C(=O)c3ccccc3C2Nc2cc(OC)c(OC)c(OC)c2)CC1 (configuration not stated),-22.9%,3.9%,3.2%,i,-2.5%
O=C(O)CC(CCc1ccccc1)OC1OC(CO)C(O)C(O)C1O (configuration not stated),3.9%,-2.4%,3.5%,i,44.7µM*
CCOc1cc(/C=C2\SC(=S)N(NS(=O)(=O)c3ccccc3)C2=O)ccc1O,-23.2%,3.2%,/,11.2µM*,?
CC(=O)c1ccc(N2CCN(C(=O)Nc3ccc(F)cc3F)CC2)cc1,-11.0%,-19.9%,-3.4%[11.3 µM],i,-5.7%
CN(Cc1ccccc1)C(=O)c1ccc(Nc2nc(C(N)Cc3ccccc3)cs2)nc1 (configuration not stated),15.8µM*,?,14.1µM*,15.8µM*,3.9%
c1coc(CNCc2ccsc2)c1,/,/,/,/,-29.6%
COc1ccccc1C(=O)NC1CC1,/,/,/,/,22.4%
C#CCOCCOCCOCCNc1nc(N2CCN(C(=O)CCCCCCCCCCNC(=O)[C@H]([C@@H](C)CC)n3cc(CCCCN=C(N)N)nn3)CC2)nc(N2CCN(C(=O)CCCCCCCCCCNC(=O)[C@H](CCCCN)n3cc(C)nn3)CC2)n1,11.2µM*,15.8µM*,25.1µM*,20µM*,/
Nc1nnc(CC(=O)N/N=C/c2cccc([N+](=O)[O-])c2)s1,-1.5%,-3.4%,-0.7%,i,-2.7%
C[C@H](NC(=O)CCn1ccc2ccc(F)cc21)C(=O)O,/,/,/,/,-16.2%
CC(=O)N1CCC(C(=O)N2CCN(S(=O)(=O)c3cccs3)CC2)CC1,-20.7%,-5.0%,0.2%,i,0.0%
CCCCC(=O)Nc1ccc2nc(N3CCN(CC)CC3)cc(C)c2c1,/,/,/,/,-57.5%
COC(=O)c1ccc(NC(=O)c2cn(-c3ccccc3)nc2-c2ccncc2)cc1,7.08µM*,8.0%,5.4%,i,1.3%
CCN(CC(=O)Nc1ccc(NC(C)=O)cc1)c1ccc(C(F)(F)F)cn1,3.55µM*,3.4%,4.7%,i,-10.9%
Cc1ccc(NC(=O)C2CCCN(c3nnc(-n4c(C)ccc4C)s3)C2)cc1Cl (configuration not stated),-14.4%,/,/,/,3.3%
CCN1CCN(S(=O)(=O)c2ccc(Cl)c(C(=O)Nc3ccc(OC(F)F)cc3)c2)CC1,8.91µM*,-21.8%,-4.6%,i,-18.7%
SMILES,HepG2 tox,TGFb inhibitor,ATXN2 expr inh,ATXN viability,ALOX12 inh
CC(=O)NCc1cc(C)cc2c(C)c(C)[nH]c12,/,/,/,/,-12.4%
COc1ccc(C2CC(=O)Oc3c(C(CCN4CCCC(C)C4)c4ccc(N(C)C)cc4)c(OC)cc(OC)c32)cc1 (configuration not stated),-22.4%,-6.2%,-0.8%,8.91µM*,-1.8%
O=C1C(=O)c2cccnc2-c2ncccc21,2µM*,1.41µM*,0.501µM*,0.398µM*,3.98µM*
CNC[C@@H](Cc1ccccc1)NC[C@@H](CC1CCCCC1)NCCCc1ccccc1,12.6µM*,?,?,20µM*,?
Clc1ccccc1-c1nccc(NCCN2CCOCC2)n1,/,/,/,/,44.7µM*
C=CCc1ccccc1OCCOc1ccccc1/C=C(/C#N)C(N)=O,/,/,/,/,-16.5%
CCN(C(=O)Cc1nc(-c2cccs2)oc1C)c1cccc(Br)c1,/,/,/,/,1.9%
CCOc1ccc(-c2cc(C(=O)NCCc3ccccn3)[nH]n2)cc1,/,/,/,/,28.5%
CCOc1ccc(Br)cc1C1=NN(C(C)=O)C(c2ccc([N+](=O)[O-])s2)O1 (configuration not stated),-98.9%,12.6µM*,-5.9%,i,-8.1%
COc1ccccc1CNc1nc(NC(C)C)nc2cc(-c3ccccc3)sc12,12.6µM*,?,20µM*,14.1µM*,?
CC(=O)Cc1cc(O)c2ccccc2c1OC(=O)c1ccccc1,20µM*,?,-15.7%,/,-14.9%
C[C@H]1CN([C@@H](C)CO)C(=O)Cc2cc(NS(C)(=O)=O)ccc2O[C@@H]1CN(C)Cc1ccc(Cl)c(Cl)c1,-32.9%,11.2µM*,-37.2%,?,?
COc1ccc(C23CC4CC(C2)CC(c2ccc(OC)c(C(=O)NC(C)C)c2)(C4)C3)cc1C(=O)NC(C)C,/,/,/,/,18.8%
Cc1nn(-c2ccc(Cl)cc2)c(=O)c2ccccc12,-1.1%,-4.0%,/,i,?
CC(C)c1cc(C(=O)NC2CC2)c2cnn(C(C)C)c2n1,/,/,/,/,-6.8%
O=C(c1ccc(F)c(F)c1)N1CCN(C(=O)c2nnn3c2COC(c2ccc(Cl)cc2)C3)CC1 (configuration not stated),/,/,/,/,5.2%
CCC1CCCN(C(=O)Cn2cnc3c2c(=O)n(C)c(=O)n3C)C1 (configuration not stated),/,/,/,/,-30.4%
COc1ccc(Cc2c(-c3ccc(F)cc3)nc3c(C)cc(Br)cn23)c(C)c1,-33.6%,?,2.0%,i,35.5µM*
Cn1cnc2c1c(=O)n(CCCSc1nnc(-c3cccc(Cl)c3)o1)c(=O)n2C,/,/,/,/,-1.2%
O=C1ON=C(c2ccccc2)/C1=C/c1ccc(O)c(O)c1,-22.4%,11.9%,/,?,?
CN(C)CCCNc1nc2cc(-c3cccc(Cl)c3)sc2c(=O)n1C,11.2µM*,?,?,?,-16.9%
